The values that follow come from PubChem BioAssay AID588335 (The Scripps Research Institute Molecular Screening Center, 2011).

Screen size: about 360,000 compounds; about 4,500 (1.2%) were called active. The sample holds actives, similar compounds and a random draw of the others, so the mix is not that of the screen. Unmarked numbers belong to inactive results. Cut-off read from the data, not from the text of the source: active = inhibition above about 30%; inactive = the rest.

The assay can be described thus: GDH-TPI coupling enzyme inhibitors, primary screen, artefact control for M. tuberculosis FBA inhibitor project, biochemical, absorbance, full deck (AID 588335).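 Note: 0% = DMSO wells and 100% = wells lacking the enzyme.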 Particulars: GDH-TPI coupled enzyme counterscreen, NADH absorbance; at 4.8 µM; hits give high values.
On to `Cc1ccc(C(=O)N/C(=C/c2cccs2)C(=O)N2CCCCC2)cc1`, for which the inhibition is 1.16%.
Turning to `COc1ccc(CNC(=O)c2ccc(Br)s2)cc1OC`, the inhibition is -1.03%.
The value for `O=C1/C(=C\c2ccc3c(c2)OCO3)N2CCC1CC2` was 33.3% (active); that for `O=C(COc1ccc2ccc(=O)oc2c1)NCC(O)c1ccccc1` (stereo unspecified) was 7.87%; that for `Cc1ccc(C)c(-n2ccnc2SCC(N)=O)c1` was -8.54%.
For `Cc1nonc1C(=O)N/N=C/c1ccc(O)cc1`, the inhibition was 29.1%.
The value for `COC(=O)c1[nH]c2ccc(Br)cc2c1NC(=O)Oc1ccccc1` was 8.96%; that for `CC(=O)c1sc(N/N=C/c2ccc(C(C)C)cc2)nc1C` was 8.98%; that for `Cn1c(=NC(=O)c2cnccn2)sc2ccccc21` was 29.1%.
The value for `COc1cccc(-c2nc3ccc(N4CCN(C)CC4)cc3[nH]2)c1` was 31.7% (active).
On to `CC1C(=O)Nc2ccccc2N1C(=O)c1c(F)cccc1F` (stereo unspecified), for which the inhibition was -1.38%.
On to `Cc1nc(Cl)cc(N/N=C/c2ccccc2)n1`, for which the inhibition is 39.2% (active).
As to `CSCC[C@H](NC(=O)NCc1cccs1)C(=O)O`, the inhibition was -3.14%.
`O=C(COc1cc2oc(=O)c3c(c2cc1Cl)CCC3)NCCCN1CCOCC1`: the inhibition is 21.4%.
In the case of `NCCCCCC(=O)N/N=C/c1ccc2nccnc2c1`, the inhibition is 26.5%.
For the compound `O=C(CCNS(=O)(=O)c1ccc(Br)s1)NCc1ccccc1Cl`, the inhibition was -5.73%.
Take `COc1ccc(Cl)cc1C(=O)NNC(=S)NC(=O)/C=C/c1ccco1`: the inhibition was 5.35%.
As to `CSc1nc2nc3c(c(=O)n2[nH]1)CCC3`, the inhibition is 5.66%.
The value for `CN1CCN(CCCNC(=O)c2cc3c(=O)oc4ccccc4c3s2)CC1` was 31.1% (active); that for `O=C(CCn1c(=S)[nH]c2cc3c(cc2c1=O)OCO3)NCc1ccc(Cl)cc1` was 20.7%.
On to `COCCN1C(=O)C(=O)/C(=C(/O)c2ccc(S(=O)(=O)N3CCCCC3)cc2)C1c1ccc(OC)c(OC)c1` (stereo unspecified), for which the inhibition was 33.3% (active).
Regarding `COc1ccc(-c2nonc2NC(=O)c2oc3ccc(F)cc3c2C)cc1OC`, the inhibition was -4.27%.
On to `CCn1c(SCC(=O)Nc2ccc(Br)cc2)nc2sc3c(c2c1=O)CCN(C)C3`, for which the inhibition was 6.95%.
As for `CCCCC1S/C(=N/N=C/c2cccs2)NC1=O` (stereo unspecified), the inhibition is 23.8%.
For `Cc1ccnc(NC(=O)c2ccc(Cl)c([N+](=O)[O-])c2)c1`, the inhibition is 8.28%.
As to `Cc1cccc(C(C)C)c1NC(=O)COC(=O)C1CC(=O)N(Cc2ccccc2)C1` (stereo unspecified), the inhibition is -2.1%.
Regarding `Cc1cccc(S(=O)(=O)N(C)C[C@H]2OCc3cnnn3CCCC(=O)N([C@@H](C)CO)C[C@H]2C)c1`, the inhibition is -13.4%.
In the case of `CCc1ccc2c(c1)cc(CN(C(=S)Nc1ccccc1Cl)C1CC1)c1nnnn12`, the inhibition is 3.4%.
For `S=C(NCC1CCCO1)N1CCN(c2ccc(Cl)c(Cl)c2)CC1` (stereo unspecified), the inhibition is -2.84%.
Take `O=C(CNCc1cccs1)Nc1cc(S(=O)(=O)N2CCCC2)ccc1Cl`: the inhibition was 2.39%.
For `O=C(Nc1cnccn1)c1cccnc1`, the inhibition was -10.2%.
For the compound `CC1(C)CC(=O)C=C(NCc2ccncc2)C1`, the inhibition was 0.7%.
For `Cc1ccc(C(=O)COC(=O)CCCC(=O)NC2CCCCC2)cc1[N+](=O)[O-]`, the inhibition is -3%.
Turning to `Cc1cccc2nc(CNc3ccc(F)cc3)cn12`, the inhibition was 10.8%.
As to `O=C(NCCCN1CCCCCC1)c1ccc(N2CCCC2=O)cc1`, the inhibition was 3.81%.
Consider `O=C1N=C(N2CCOCC2)CS1`, for which the inhibition is -6.56%.
For the compound `CC(/C=N/NC(=O)c1cc(-c2ccc3ccccc3c2)n[nH]1)=C\c1ccco1`, the inhibition is 17%.
Regarding `O=C(NCCCNC(=O)c1ccccc1Cl)c1cnccn1`, the inhibition is -2.33%.
In the case of `O=C(NCc1ccco1)/C(=C\c1cccc([N+](=O)[O-])c1)NC(=O)c1ccco1`, the inhibition is 16.8%.
Consider `Cc1nnc(Sc2nc3c(c(=O)[nH]c(=O)n3C)n2Cc2ccccc2)s1`, for which the inhibition was 3.35%.
For the compound `CCCCn1c(N)c(N(CCOC)C(=O)c2sc3ccccc3c2Cl)c(=O)[nH]c1=O`, the inhibition is 0%.
On to `C/C(=N\NS(=O)(=O)c1cccc([N+](=O)[O-])c1)c1cc2ccccc2o1`, for which the inhibition was 22.8%.
As for `CC1CN/C(=C\C(=O)c2ccc(Br)cc2)C(=O)N1` (stereo unspecified), the inhibition is 33.3% (active).
Regarding `CCN(C[C@H]1N[C@@](CC)(C(=O)OC)[C@H]2C(=O)N(C)C(=O)[C@@H]12)C(=O)Nc1ccc(F)cc1`, the inhibition is 0%.
Regarding `CN(C)/C=C1\C=C(c2ccccc2)OC1=O`, the inhibition is 17.7%.
For the compound `CC1CCCCC1NC(=O)COC(=O)Cc1ccc(Br)cc1` (stereo unspecified), the inhibition was 0.32%.
On to `Cc1noc(NS(=O)(=O)c2ccc(N/C=C/C(=O)c3ccccc3)cc2)c1C`, for which the inhibition is 32.3% (active).
In the case of `O=C(CN1C(=O)NC2(CCCC2)C1=O)OCCOc1ccc(F)cc1`, the inhibition was -5.15%.
In the case of `Cc1cc(=O)oc2cc(NC(=O)C3CC(=O)N(Cc4ccccc4)C3)ccc12` (stereo unspecified), the inhibition was 19.6%.
`COc1ccc(Cn2cc(CN3CCS(=O)(=O)N(Cc4ccc(-c5cccc(Cl)c5)cc4)C(C)C3=O)nn2)cc1` (stereo unspecified): the inhibition is 12.3%.
For `Cc1nc(-c2ccccc2)sc1C(=O)/C=C/c1ccccc1`, the inhibition is 31.8% (active).
The value for `COc1ccc(C2CC(=O)Oc3ccc(C(C)(C)C)cc32)cc1` (stereo unspecified) was 10.2%.
With `O=C1NC(=O)C(CCc2ccccc2)(c2ccccc2)N1` (stereo unspecified), the inhibition was 2.63%.
The value for `COc1ccc(/C=C2\SC(=N)N(c3ccc(F)cc3)C2=O)cc1` was 4.31%; that for `O=C(N/N=C/c1ccsc1)c1cc(O)cc(O)c1` was 4.09%.
With `CCOC(=O)c1ccccc1NS(=O)(=O)c1c(C)nc2sccn2c1=O`, the inhibition is 15%.
Regarding `CCN(CCn1cccn1)Cc1cn[nH]c1-c1ccc(OC)cc1F`, the inhibition is 0.63%.
`CCOC(=O)C(C)n1cnc2c(nnn2-c2cccc(OC)c2)c1=O` (stereo unspecified): the inhibition was -6.44%.
Regarding `CC(C)(C)NC(=O)COC(=O)c1cc(Br)ccc1Cl`, the inhibition is -3.49%.
As for `Cc1ccc(C(=O)N/C(=C/c2ccc(-c3cccc([N+](=O)[O-])c3)o2)C(=O)NCCCN(C)C)cc1`, the inhibition was 58.5% (active).
Turning to `O=c1c2sccc2nc(SCc2cc(=O)n3ccccc3n2)n1-c1ccc(Br)cc1`, the inhibition was 32.1% (active).
As for `O=c1cccc(-c2ccc(Br)cc2)o1`, the inhibition was 17.6%.
The value for `O=C1NC(c2ccccc2)Cc2ccncc21` (stereo unspecified) was 13.4%; that for `Cc1ccc(S(=O)(=O)NCc2cn3ccsc3n2)c(C)c1` was 7.83%; that for `COc1ccc(S(=O)(=O)N(C)CC(=O)Nc2ccc3c(c2)OCCO3)cc1OC` was 5.05%.
The value for `CSc1ccc(/C=N/NC(=O)c2cccc(Cl)c2)cc1` was 31.8% (active).
In the case of `COc1ccc(/C=N\NC(=O)c2sc(N)nc2C)cc1OC`, the inhibition is 40.4% (active).
With `CC(=O)c1sc(NC(=O)C2=NN(c3ccccc3)C(=O)CC2)nc1C`, the inhibition is 29.1%.
As for `Cc1cc([N+](=O)[O-])c(-c2ccc(/C=N/n3cnnc3)o2)cc1Cl`, the inhibition was 34.8% (active).
Regarding `COc1ccccc1-n1c(O)c(C=NC2CC2)c(=O)[nH]c1=O`, the inhibition is -4.18%.
As for `CC1(C)Cc2ccccc2/C(=C/C(=O)c2ccccc2)N1`, the inhibition is 4.27%.
As to `COc1ccc(/C=N/Nc2ncnc3sc4c(c23)CCCC4)cc1O`, the inhibition is 34.2% (active).
The value for `CC(C)(C)c1csc(NC2=NS(=O)(=O)c3ccccc32)n1` was 36.1% (active); that for `CC1(C)CC(=O)c2sc(N)nc2C1` was 20.2%; that for `Cc1cc(Cl)ccc1C(=O)C1CCCN(C(=O)c2ccc3c(c2)OCO3)C1` (stereo unspecified) was 4.42%.
On to `CC1C=CCC2C(=O)N(c3cccc(C(=O)N4CCCCCC4)c3)C(=O)C12` (stereo unspecified), for which the inhibition was 5.39%.
The value for `CCCN(C(=O)CSc1nnc(N)s1)c1c(N)n(Cc2ccccc2)c(=O)[nH]c1=O` was 2.63%; that for `CCOc1cc(/C=C2\SC(N3CCCCC3)=NC2=O)ccc1O` was 24.1%.
Turning to `CCOc1cc2c(Cl)ncnc2c(OCC)c1OCC`, the inhibition is 2.46%.
On to `O=C(O)CC(Cc1ccccc1)C(=O)Nc1ccc([N+](=O)[O-])cc1` (stereo unspecified), for which the inhibition was 19.3%.
With `CCOC(=O)c1c(C)[nH]c(C)c1C(=O)CSc1nc(N)cc(N)n1`, the inhibition was 5.66%.
With `COc1ccc(N2CCN(CCNC(=O)Nc3cc(Cl)ccc3Cl)CC2)cc1`, the inhibition was 5%.
The value for `Nc1ccc(-c2nnc(-c3ccc(-c4ccccc4)cc3)o2)cc1` was 49.1% (active); that for `CCOC(=O)N1CCN(C(=O)Cn2cnc3ccccc3c2=O)CC1` was 2.24%; that for `OCCNc1nc2ccccc2n1-c1ncnc2sc3c(c12)CCC3` was 7.12%.
The value for `O=C(C[C@H]1C(=O)N(c2ccc(F)c(F)c2)C[C@@H]1Cc1ccccc1)Nc1ccccc1` was -1.2%; that for `O=C(Cn1cc(/C=N/NC(=O)c2cccc(C(F)(F)F)c2)c2ccccc21)Nc1ccc(F)cc1` was 9.15%.
The value for `COc1cccc2[nH]c(C(=O)NCCc3ccccc3)cc12` was 2.15%.
Turning to `O=C(CNC(=O)OCc1ccccc1)Oc1cc2oc(=O)cc(-c3ccccc3)c2cc1Cl`, the inhibition was 31.2% (active).
The value for `CCNC(=S)NNC(=O)c1ccc2ncccc2c1` was 7.57%; that for `COc1cc(C(=S)NC2CCCCC2)ccc1O` was 2.87%.
